Holding throughout (test): yeast three-hybrid, YBZ-1, SC-Leu-His + 0.5 mM 3-AT, 4 days
Common to all, as to conditions: tags: N-Gal4 AD-HA kept; label: inside an RPR1-promoter hybrid RNA with tandem MS2 sites; ssRNA

The target of one test is PUM1 PUF domain R4-QRG (Homo sapiens, UniProt Q14671 828-1176, N971Q;H972R;Q975G). In short, it runs like this:
(§1)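 A centromeric plasmid in strain YBZ-1 co-expressed Pumilio-1 PUF domain libraries, randomized at the three base-contacting residues of each repeat, with matching RNA elements; the strain carries a LexA–MS2 coat fusion and a HIS3 reporter. After four days on SC-Leu (input) or SC-Leu-His + 0.5 mM 3-AT (selection), the repeat regions were PCR-amplified and Illumina-sequenced. The interaction score is the log change in variant frequency from input to selection, using log2 and a pseudocount of 1 where absent.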

The target of another test is T1, PUM1 PUF domain R6-FYC (Homo sapiens, UniProt Q14671 828-1176, N1043F;Q1047C).
T1 sequence: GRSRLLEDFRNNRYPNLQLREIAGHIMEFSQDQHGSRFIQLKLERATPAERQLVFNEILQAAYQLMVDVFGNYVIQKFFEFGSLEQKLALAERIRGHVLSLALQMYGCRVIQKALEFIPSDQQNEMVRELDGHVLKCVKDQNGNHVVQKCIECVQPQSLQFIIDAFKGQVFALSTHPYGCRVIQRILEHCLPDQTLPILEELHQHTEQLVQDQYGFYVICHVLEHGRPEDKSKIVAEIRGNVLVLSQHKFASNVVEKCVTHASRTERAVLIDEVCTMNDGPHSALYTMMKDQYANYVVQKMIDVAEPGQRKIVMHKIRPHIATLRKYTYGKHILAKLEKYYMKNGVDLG
The procedure, abridged: as §1

A further test has as its target PUM1 PUF domain R8-LYG (Homo sapiens, UniProt Q14671 828-1176, N1122L;Q1126G). The procedure, abridged:
as §1

A further test has as its target PUM1 PUF domain R5-GFY (Homo sapiens, UniProt Q14671 828-1176, C1007G;R1008F;Q1011Y). In short, it runs like this:
as §1

A further test concerns the target T2, PUM1 PUF domain R6-TFR (Homo sapiens, UniProt Q14671 828-1176, N1043T;Y1044F;Q1047R).
T2 sequence: T1 sequence with F216T, Y217F, C220R
The procedure, abridged:
as §1

Another test concerns the target PUM1 PUF domain R7-RSG (Homo sapiens, UniProt Q14671 828-1176, S1079R;N1080S;E1083G). In short, it runs like this: as §1
For another test, the target named is PUM1 PUF domain R5-RCI (Homo sapiens, UniProt Q14671 828-1176, C1007R;R1008C;Q1011I). The procedure, abridged:
as §1

For the next test, the target named is PUM1 PUF domain R1-RIT (Homo sapiens, UniProt Q14671 828-1176, S863R;R864I;Q867T). In short, it runs like this: as §1
The target in a further test is PUM1 PUF domain R3-RNP (Homo sapiens, UniProt Q14671 828-1176, C935R;R936N;Q939P). In short, it runs like this:
as §1

A further test concerns the target PUM1 PUF domain R2-QWW (Homo sapiens, UniProt Q14671 828-1176, N899Q;Y900W;Q903W). The procedure, abridged:
as §1

Substitutions are numbered along the chain they refer to.

In the case of “GGCUAGAACUAGUGGAUCCCCCGGCGCCCGGCGGCUCGAGCCCGGGUAAGUGUAAAUAGUCUGCAUGCCGCCGGGCGCCAUGCCUGCAGGUCGACUCUAGAAAACAUG”, the binding signal with PUM1 PUF domain R4-QRG is 3.75 log2 enrichment (interaction score); in the test with PUM1 PUF domain R6-FYC it was 3.33 log2 enrichment (interaction score); with PUM1 PUF domain R8-LYG, 0.62 log2 enrichment (interaction score); in the test with PUM1 PUF domain R5-GFY it was 3.55 log2 enrichment (interaction score); with PUM1 PUF domain R6-TFR, 5.59 log2 enrichment (interaction score).
Take “GGCUAGAACUAGUGGAUCCCCCGGCGCCCGGCGGCUCGAGCCCGGGUAAGUUUAAAUAGUCUGCAUGCCGCCGGGCGCCAUGCCUGCAGGUCGACUCUAGAAAACAUG”: the binding signal in the test with PUM1 PUF domain R7-RSG was 2.86 log2 enrichment (interaction score).
On to “GGCUAGAACUAGUGGAUCCCCCGGCGCCCGGCGGCUCGAGCCCGGGUAAGUCUAAAUAGUCUGCAUGCCGCCGGGCGCCAUGCCUGCAGGUCGACUCUAGAAAACAUG”, for which the binding signal with PUM1 PUF domain R7-RSG is 0.33 log2 enrichment (interaction score).
As for “GGCUAGAACUAGUGGAUCCCCCGGCGCCCGGCGGCUCGAGCCCGGGUAAGUGUCAAUAGUCUGCAUGCCGCCGGGCGCCAUGCCUGCAGGUCGACUCUAGAAAACAUG”, the binding signal with PUM1 PUF domain R5-RCI is 2.64 log2 enrichment (interaction score).
Turning to “GGCUAGAACUAGUGGAUCCCCCGGCGCCCGGCGGCUCGAGCCCGGGUAAGUGUAAAUCGUCUGCAUGCCGCCGGGCGCCAUGCCUGCAGGUCGACUCUAGAAAACAUG”, the binding signal with PUM1 PUF domain R1-RIT was 5.29 log2 enrichment (interaction score).
For “GGCUAGAACUAGUGGAUCCCCCGGCGCCCGGCGGCUCGAGCCCGGGUAAGUGUAAUUAGUCUGCAUGCCGCCGGGCGCCAUGCCUGCAGGUCGACUCUAGAAAACAUG”, the binding signal in the test with PUM1 PUF domain R3-RNP was 4.2 log2 enrichment (interaction score).
In the case of “GGCUAGAACUAGUGGAUCCCCCGGCGCCCGGCGGCUCGAGCCCGGGUAAGCGUAAAUAGUCUGCAUGCCGCCGGGCGCCAUGCCUGCAGGUCGACUCUAGAAAACAUG”, the binding signal with PUM1 PUF domain R8-LYG is 2.57 log2 enrichment (interaction score).
As for “GGCUAGAACUAGUGGAUCCCCCGGCGCCCGGCGGCUCGAGCCCGGGUAAGUGUAAAGAGUCUGCAUGCCGCCGGGCGCCAUGCCUGCAGGUCGACUCUAGAAAACAUG”, in the test with PUM1 PUF domain R2-QWW, the binding signal was 5.58 log2 enrichment (interaction score).
For the sequence “GGCUAGAACUAGUGGAUCCCCCGGCGCCCGGCGGCUCGAGCCCGGGUAAGUGUUAAUAGUCUGCAUGCCGCCGGGCGCCAUGCCUGCAGGUCGACUCUAGAAAACAUG”, the binding signal in the test with PUM1 PUF domain R5-GFY is 2.65 log2 enrichment (interaction score).
As to “GGCUAGAACUAGUGGAUCCCCCGGCGCCCGGCGGCUCGAGCCCGGGUAAGUGCAAAUAGUCUGCAUGCCGCCGGGCGCCAUGCCUGCAGGUCGACUCUAGAAAACAUG”, the binding signal with PUM1 PUF domain R6-TFR was 5.38 log2 enrichment (interaction score).
